# Inconclusive results are not listed. Active and inactive are the calls of the source. Unless noted, calls follow the shape of the dose curve; as a rule, active = well fitted curve in either direction with a large enough effect (not every such curve was filed as active); inconclusive = small, poorly fitted or top-dose-only effect, or another doubt; inactive = flat fitted curve, though single readings scatter.
# What was measured:
# [1] = molecular target: Lysosomal acid glucosylceramidase (Homo sapiens) (UniProt P04062); experiment: Glucocerebrosidase-p2 (AID 348; in the data active = potency below about 10 µM; also: potency is read from the fitted curve at half-maximal effect); settings: purified GBA, blue fluorogenic substrate, 40 min
# Chain of Lysosomal acid glucosylceramidase (Homo sapiens) (P04062 whole entry, looked up): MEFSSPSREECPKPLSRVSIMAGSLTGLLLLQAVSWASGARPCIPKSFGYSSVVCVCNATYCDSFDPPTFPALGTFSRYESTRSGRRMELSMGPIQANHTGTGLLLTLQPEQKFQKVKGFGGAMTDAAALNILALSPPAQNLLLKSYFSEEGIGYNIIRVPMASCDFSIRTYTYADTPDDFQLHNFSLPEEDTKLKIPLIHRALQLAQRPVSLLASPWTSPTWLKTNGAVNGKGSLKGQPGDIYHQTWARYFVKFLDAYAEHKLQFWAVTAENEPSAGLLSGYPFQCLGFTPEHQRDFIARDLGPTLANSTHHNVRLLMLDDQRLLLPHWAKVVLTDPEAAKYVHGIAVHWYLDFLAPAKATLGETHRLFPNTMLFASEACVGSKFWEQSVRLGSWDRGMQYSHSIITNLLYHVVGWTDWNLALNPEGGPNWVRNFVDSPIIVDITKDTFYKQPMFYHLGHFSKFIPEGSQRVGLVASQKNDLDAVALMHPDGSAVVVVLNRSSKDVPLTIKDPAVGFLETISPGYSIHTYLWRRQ
# How it was run: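 Compounds titrated from 0.6 nM upwards against 0.2 nM enzyme in pH 5.9 citric acid/KH2PO4, taurocholate, tween-20; blue fluorogenic substrate 80 uM, 40 min room temperature, stopped and read Ex 365/Em 440 for AC50.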
# [2] = AP1 Signaling Pathway (AID 357); settings: ME-180 AP-1-bla reporter, EGF-induced, beta-lactamase ratio, 5 h; at 7.69 µM (top of the series) unless noted; also: % is scaled to controls: 0 for no effect and ±100 for the full control effect
# How it was run: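 Modulation of EGF-driven AP-1 transcription was assessed with a beta-lactamase reporter in ME-180 cells. Compound and EC50 EGF were co-incubated 5 hours at 37 °C before 2.5-hour CCF4 loading at room temperature and dual-emission reading.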
# [3] = NFAT Signaling Pathway (AID 444); settings: Jurkat NFAT-bla M1, carbachol, beta-lactamase ratio, 5 h; at 7.69 µM (top of the series) unless noted;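 also: carbachol stimulus at about its EC50 of 1 µM final; % is scaled to controls: 0 for no effect and ±100 for the full control effect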
# How it was run: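 Read-out: CCF4 FRET ratio (460 nm/530 nm) after 1 h RT dye loading, used for %activity and AC50 from titration series. Cells: Jurkat NFAT-β-lactamase/M1 line, treated with compound plus 1 uM carbachol for 5 h, 37 °C.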
# [4] = Stat Signaling Pathway (AID 446); settings: ME-180 (cervical carcinoma) SIE beta-lactamase reporter, IL-6 stimulated, 5 h; at 7.69 µM (top of the series) unless noted;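 also: ME-180 cervical cancer cells given 40 pM IL-6 alongside compound; SIE-controlled beta-lactamase reporter measured as 460/530 nm FRET emission ratio; % is scaled to controls: 0 for no effect and ±100 for the full control effect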
# How it was run: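 IL-6/STAT signaling read in ME-180 cells via an SIE beta-lactamase reporter. Stimulus was 40 pM IL-6 (its AC50) for 5 hrs, so both activation and inhibition register.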
# [5] = molecular target: Glucocorticoid receptor (Homo sapiens) (UniProt P04150); experiment: GR-GFP Redistribution (AID 450;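 active = compounds whose dose series gives a full or clear partial fitted curve of increased nuclear translocation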; also: potency is read from the fitted curve at half-maximal effect); settings: U2OS GR-GFP nuclear translocation, laser cytometry, 2 h
# Chain of Glucocorticoid receptor (Homo sapiens) (P04150 whole entry, looked up, the tested form may be a part): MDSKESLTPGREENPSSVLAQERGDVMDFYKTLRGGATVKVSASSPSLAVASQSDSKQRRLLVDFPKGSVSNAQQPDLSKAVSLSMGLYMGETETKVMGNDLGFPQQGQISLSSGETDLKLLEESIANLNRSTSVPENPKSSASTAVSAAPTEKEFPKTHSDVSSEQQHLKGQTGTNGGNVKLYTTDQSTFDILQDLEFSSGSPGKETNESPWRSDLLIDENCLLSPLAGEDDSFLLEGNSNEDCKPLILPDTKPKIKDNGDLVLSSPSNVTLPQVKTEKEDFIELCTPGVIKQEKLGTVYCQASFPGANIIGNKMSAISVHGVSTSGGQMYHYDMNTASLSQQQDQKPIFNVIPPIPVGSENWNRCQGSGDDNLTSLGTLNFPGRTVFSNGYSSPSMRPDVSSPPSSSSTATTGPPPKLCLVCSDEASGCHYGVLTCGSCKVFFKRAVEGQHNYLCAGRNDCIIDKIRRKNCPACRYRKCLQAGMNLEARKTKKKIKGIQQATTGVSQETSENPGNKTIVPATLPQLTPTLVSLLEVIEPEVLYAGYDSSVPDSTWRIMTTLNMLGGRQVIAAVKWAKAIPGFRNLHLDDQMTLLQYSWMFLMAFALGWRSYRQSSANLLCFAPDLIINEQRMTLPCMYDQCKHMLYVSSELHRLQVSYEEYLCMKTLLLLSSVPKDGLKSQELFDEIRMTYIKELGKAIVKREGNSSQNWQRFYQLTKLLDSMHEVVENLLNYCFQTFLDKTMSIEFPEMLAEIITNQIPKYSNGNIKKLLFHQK
# [6] = molecular target: Glucocorticoid receptor (Homo sapiens) (UniProt P04150); experiment: GR-EFC Redistribution (AID 451; calls by dose curve; also: potency is read from the fitted curve at half-maximal effect); settings: CHO-K1 GR-EFC translocation, beta-gal luminescence, 2 h
# How it was run: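 Translocation of GR-ED fusion to nuclear EA restores b-gal, read by luminescence after 1 h room-temperature detection. Engineered CHO-K1 biosensor cells, 1,000/well, exposed 2 h at 37 C to titrations up to 46 uM final.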
# [7] = molecular target: Mitogen-activated protein kinase 10 (Mus musculus) (UniProt Q61831); experiment: JNK3 AlphaScreen Assay (AID 530); settings: JNK3 lysate, c-Jun phosphorylation; series mostly up to 57.1 µM;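 also: kinase came from lysate of stimulated human HepG2 cells; signal reports phosphorylation of biotinylated GST-cJun 1-79 at Ser73 with 10 µM ATP; % is scaled to controls: 0 for no effect and ±100 for the full control effect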
# How it was run: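 Room-temperature AlphaScreen kinase assay; pre-activated HepG2 lysate as JNK3 source, biotin-GST-cJun(1-79) substrate, 10 uM ATP, compound 15 min preincubation.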
# [8] = molecular target: 3',5'-cyclic-AMP phosphodiesterase 4B (Homo sapiens) (UniProt Q07343); experiment: qHTS Assay for Inhibitors of PDE-IV (AID 607; active = well fitted activation curve with a large enough effect in the main read-out, with a control signal flat, not every such curve was filed as active; also: % of control where 0% means no effect); settings: HEK293 ACTOne CNG channel cells, membrane potential fluorescence; series mostly up to 22.9 µM
# Chain of 3',5'-cyclic-AMP phosphodiesterase 4B (Homo sapiens) (Q07343 whole entry, looked up): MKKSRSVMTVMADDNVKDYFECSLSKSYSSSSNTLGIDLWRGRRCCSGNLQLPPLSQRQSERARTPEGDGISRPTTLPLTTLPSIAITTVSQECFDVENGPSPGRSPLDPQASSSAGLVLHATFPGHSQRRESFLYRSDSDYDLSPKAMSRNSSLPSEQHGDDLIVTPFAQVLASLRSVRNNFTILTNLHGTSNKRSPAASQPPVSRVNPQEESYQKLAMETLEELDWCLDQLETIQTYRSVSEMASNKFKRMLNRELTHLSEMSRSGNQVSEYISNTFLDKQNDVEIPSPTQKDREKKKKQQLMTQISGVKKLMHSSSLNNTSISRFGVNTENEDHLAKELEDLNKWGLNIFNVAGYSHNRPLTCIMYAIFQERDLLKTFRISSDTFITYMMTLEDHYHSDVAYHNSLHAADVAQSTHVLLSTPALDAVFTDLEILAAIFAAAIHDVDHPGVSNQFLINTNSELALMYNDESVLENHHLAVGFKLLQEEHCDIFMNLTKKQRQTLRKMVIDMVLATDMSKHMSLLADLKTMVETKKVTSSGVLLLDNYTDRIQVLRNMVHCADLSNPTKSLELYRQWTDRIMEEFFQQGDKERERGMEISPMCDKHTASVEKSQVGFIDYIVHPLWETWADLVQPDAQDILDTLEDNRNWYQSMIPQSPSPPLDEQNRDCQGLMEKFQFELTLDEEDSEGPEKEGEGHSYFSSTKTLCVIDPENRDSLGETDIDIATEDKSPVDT
# How it was run: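 Live HEK293 cells with a modified cyclic nucleotide-gated (CNG) channel report intracellular cAMP via membrane-potential dye fluorescence (ex 535/em 590 nm). Endogenous PDE-IV was targeted. Compounds were tested at up to 22.9 uM final; RO 20-1724 100 uM served as control.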
# [9] = Confirmation and Secondary Assay for Modulators of Hemoglobin Beta Chain Splicing at IVS2 654 locus (AID 910; active = well fitted curve in the direction sought with a large enough effect; an effect the other way counts as inactive or inconclusive;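 also: HeLa cells stably carrying EGFP split by mutant beta-globin IVS2-654 intron; per-well total GFP intensity by laser scanning cytometry after 2-day treatment; % of control where 0% means no effect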); settings: HeLa EGFP-654 splicing reporter, GFP fluorescence, 48 h; series mostly up to 38.3 µM
# How it was run: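 Readout: per-well total peak green fluorescence (488 nm ex, 500–520 nm em) from objects 5–250 µm, reflecting correct splicing of an EGFP-654 reporter. Compounds were applied for 2 days at 37 °C to overnight-plated HeLa EGFP-654 cells; controls were DMSO and 500 nM IVS2-654 PNA.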
# [10] = qHTS Assay for Lipid Storage Modulators (AID 1519; calls by dose curve; also: potency is read from the fitted curve at half-maximal effect); settings: Drosophila S3 cells, BODIPY lipid droplet/cell ratio, laser cytometry, cells loaded with oleic acid; for activity change, negative = inhibition: at 57.5 µM (top of the series)
# How it was run: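 Cells seeded at 5,000 per well were treated with compounds over a concentration series and loaded with oleic acid (400 uM, as added). Lipid droplet fluorescence (488 nm excitation, 500-530 nm channel) was read by laser-scanning cytometry and normalized to 20 uM Triacsin C.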
# [11] = molecular target: Ubiquitin carboxyl-terminal hydrolase 1 (Homo sapiens) (UniProt O94782); experiment: Inhibitors of USP1/UAF1: Pilot qHTS (AID 504865; active = well fitted curve in the direction sought with a large enough effect; an effect the other way counts as inactive or inconclusive;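 also: rhodamine fluorescence freed from ubiquitin-rhodamine substrate followed over time; top concentration of the series differs between compounds; % is scaled to controls: 0 for no effect and ±100 for the full control effect; nearly all actives have a fitted effect of over 35% in size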); settings: purified USP1/UAF1, Ub-rhodamine cleavage fluorescence; series mostly up to 54.9 µM
# Chain of Ubiquitin carboxyl-terminal hydrolase 1 (Homo sapiens) (O94782 whole entry, looked up): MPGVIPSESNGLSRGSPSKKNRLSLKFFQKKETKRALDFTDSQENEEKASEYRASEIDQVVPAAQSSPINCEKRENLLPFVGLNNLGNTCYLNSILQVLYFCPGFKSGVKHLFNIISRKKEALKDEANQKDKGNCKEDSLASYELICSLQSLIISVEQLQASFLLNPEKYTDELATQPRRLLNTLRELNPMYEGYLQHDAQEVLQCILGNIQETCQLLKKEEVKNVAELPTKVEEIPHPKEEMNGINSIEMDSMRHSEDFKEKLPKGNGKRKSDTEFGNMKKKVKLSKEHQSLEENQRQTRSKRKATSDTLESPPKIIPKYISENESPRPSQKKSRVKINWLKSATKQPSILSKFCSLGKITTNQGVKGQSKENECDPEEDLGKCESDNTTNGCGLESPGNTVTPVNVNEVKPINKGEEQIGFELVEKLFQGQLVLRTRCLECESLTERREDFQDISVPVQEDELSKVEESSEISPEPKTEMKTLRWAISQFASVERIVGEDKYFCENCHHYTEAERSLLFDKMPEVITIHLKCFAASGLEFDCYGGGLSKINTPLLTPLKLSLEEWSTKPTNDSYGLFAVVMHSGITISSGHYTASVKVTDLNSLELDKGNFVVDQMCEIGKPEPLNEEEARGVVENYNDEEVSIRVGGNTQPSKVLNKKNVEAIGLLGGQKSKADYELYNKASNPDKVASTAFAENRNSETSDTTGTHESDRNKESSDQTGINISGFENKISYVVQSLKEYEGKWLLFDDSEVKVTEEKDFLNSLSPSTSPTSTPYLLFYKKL
# How it was run: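 USP1/UAF1 complex (1nM) preincubated with compound 15 min at room temperature, then Ub-Rho substrate (150nM final) added. Fluorescence read kinetically at 480/540 nm, 6 reads every 60 seconds. Buffer: 50mM HEPES pH 7.8, 0.5mM EDTA, 0.1 mg/ml BSA, 1mM TCEP, 0.01% Tween-20.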
# [12] = molecular target: Cytochrome P450 1A2 (Homo sapiens) (UniProt P05177); experiment: p450-cyp1a2 (AID 410; calls by dose curve; also: potency is read from the fitted curve at half-maximal effect;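 as to activity change, negative = inhibition: -100% = full effect of reference inhibitor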); settings: recombinant CYP1A2, luciferin-ME demethylation, luminescence; series mostly up to 57 µM
# Chain of Cytochrome P450 1A2 (Homo sapiens) (P05177 whole entry, looked up): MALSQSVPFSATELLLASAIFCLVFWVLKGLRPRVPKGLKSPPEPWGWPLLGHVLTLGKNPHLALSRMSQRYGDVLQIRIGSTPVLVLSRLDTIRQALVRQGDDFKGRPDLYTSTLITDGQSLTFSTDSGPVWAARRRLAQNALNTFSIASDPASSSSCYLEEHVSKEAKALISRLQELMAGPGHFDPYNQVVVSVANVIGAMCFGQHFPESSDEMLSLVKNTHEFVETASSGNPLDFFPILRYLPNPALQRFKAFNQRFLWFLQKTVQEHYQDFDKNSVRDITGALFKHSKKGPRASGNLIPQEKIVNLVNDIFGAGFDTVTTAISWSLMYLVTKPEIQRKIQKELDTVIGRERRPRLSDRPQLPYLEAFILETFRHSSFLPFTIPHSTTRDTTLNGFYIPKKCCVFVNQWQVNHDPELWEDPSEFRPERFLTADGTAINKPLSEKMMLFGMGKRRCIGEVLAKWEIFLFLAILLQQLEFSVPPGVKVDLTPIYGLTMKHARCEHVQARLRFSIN
# How it was run: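 Human CYP1A2 (20nM) demethylated Luciferin-ME at its Km (100uM) in 100mM KPO4. After 10 min compound preincubation, NADPH regeneration ran the reaction 60 min at room temperature. Luciferin was read by luminescence, normalized to 57 uM furafylline.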
# [13] = molecular target: Cytochrome P450 3A4 (Homo sapiens) (UniProt P08684); experiment: qHTS Assay for Activators of Cytochrome P450 3A4 (AID 885; active = well fitted curve in the direction sought with a large enough effect; an effect the other way counts as inactive or inconclusive; also: nearly all actives have a fitted effect of over 65% in size); settings: recombinant CYP3A4, Luciferin-PPXE luminescence, 60 min; series mostly up to 57.1 µM
# Chain of Cytochrome P450 3A4 (Homo sapiens) (P08684 whole entry, looked up): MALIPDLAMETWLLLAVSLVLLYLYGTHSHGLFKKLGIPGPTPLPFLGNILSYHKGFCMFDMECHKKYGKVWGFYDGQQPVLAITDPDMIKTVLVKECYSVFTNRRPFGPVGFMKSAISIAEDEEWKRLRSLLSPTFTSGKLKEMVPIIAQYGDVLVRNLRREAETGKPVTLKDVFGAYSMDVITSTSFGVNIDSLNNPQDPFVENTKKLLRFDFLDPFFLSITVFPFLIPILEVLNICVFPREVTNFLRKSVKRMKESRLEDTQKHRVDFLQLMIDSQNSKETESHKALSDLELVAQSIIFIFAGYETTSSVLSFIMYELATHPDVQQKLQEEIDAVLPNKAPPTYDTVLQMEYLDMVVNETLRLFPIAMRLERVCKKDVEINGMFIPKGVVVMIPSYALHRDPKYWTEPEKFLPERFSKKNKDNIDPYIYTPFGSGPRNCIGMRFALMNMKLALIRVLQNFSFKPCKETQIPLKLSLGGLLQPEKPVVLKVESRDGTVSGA
# How it was run: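 Quantitative HTS format: compounds preincubated with 20nM human CYP3A4 and Luciferin-PPXE substrate at KM, reaction started by NADPH regeneration, stopped after 60 min, luciferase luminescence read 20 min later.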
# [14] = molecular target: Cytochrome P450 2D6 (Homo sapiens) (UniProt P10635); experiment: qHTS Assay for Inhibitors and Substrates of Cytochrome P450 2D6 (AID 891; active = well fitted curve in the direction sought with a large enough effect; an effect the other way counts as inactive or inconclusive; also: nearly all actives have a fitted effect of over 60% in size; also: potency is read from the fitted curve at half-maximal effect); settings: recombinant CYP2D6, luciferin-ME EGE luminescence; series mostly up to 57.1 µM
# Chain of Cytochrome P450 2D6 (Homo sapiens) (P10635 whole entry, looked up): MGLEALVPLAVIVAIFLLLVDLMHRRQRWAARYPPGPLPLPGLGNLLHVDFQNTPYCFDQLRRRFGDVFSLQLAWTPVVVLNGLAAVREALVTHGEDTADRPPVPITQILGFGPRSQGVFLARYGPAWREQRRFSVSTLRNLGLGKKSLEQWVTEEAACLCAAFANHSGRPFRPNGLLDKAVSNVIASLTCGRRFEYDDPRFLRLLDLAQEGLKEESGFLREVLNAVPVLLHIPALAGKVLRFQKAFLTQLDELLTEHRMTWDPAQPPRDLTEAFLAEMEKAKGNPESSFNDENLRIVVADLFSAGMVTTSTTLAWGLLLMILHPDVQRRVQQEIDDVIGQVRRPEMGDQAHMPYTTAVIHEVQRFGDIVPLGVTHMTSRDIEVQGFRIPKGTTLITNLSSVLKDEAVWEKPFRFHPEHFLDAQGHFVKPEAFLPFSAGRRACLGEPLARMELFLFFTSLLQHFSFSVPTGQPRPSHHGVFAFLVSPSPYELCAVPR
# How it was run: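 Human CYP2D6 (5 nM) with 30 uM Luciferin-ME EGE (at Km) in 100 mM KPO4, compound preincubated 10 min, then NADPH regeneration system for 60 min at room temperature. Luciferin read by luminescence; normalized to 1.43 uM quinidine.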
# [15] = molecular target: Cytochrome P450 2C19 (Homo sapiens) (UniProt P33261); experiment: qHTS Assay for Inhibitors and Substrates of Cytochrome P450 2C19 (AID 899; active = well fitted curve in the direction sought with a large enough effect; an effect the other way counts as inactive or inconclusive; also: % is scaled to controls: 0 for no effect and ±100 for the full control effect; nearly all actives have a fitted effect of over 60% in size); settings: recombinant CYP2C19, luciferin-H EGE luminescence; series mostly up to 57.1 µM
# Chain of Cytochrome P450 2C19 (Homo sapiens) (P33261 whole entry, looked up): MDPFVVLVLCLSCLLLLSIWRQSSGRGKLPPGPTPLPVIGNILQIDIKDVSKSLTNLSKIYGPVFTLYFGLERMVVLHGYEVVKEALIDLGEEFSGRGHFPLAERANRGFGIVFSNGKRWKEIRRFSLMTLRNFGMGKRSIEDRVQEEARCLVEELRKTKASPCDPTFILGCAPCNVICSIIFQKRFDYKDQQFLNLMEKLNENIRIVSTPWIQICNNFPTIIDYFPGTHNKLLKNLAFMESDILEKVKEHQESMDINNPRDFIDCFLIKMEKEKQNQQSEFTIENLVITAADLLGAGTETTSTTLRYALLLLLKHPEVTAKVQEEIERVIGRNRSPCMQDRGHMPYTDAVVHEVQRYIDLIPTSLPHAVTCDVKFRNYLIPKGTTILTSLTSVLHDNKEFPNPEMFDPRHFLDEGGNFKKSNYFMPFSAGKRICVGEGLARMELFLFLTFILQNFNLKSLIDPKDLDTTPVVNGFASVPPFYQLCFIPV
# How it was run: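 Luminescence readout of luciferin formed from 10uM Luciferin-H EGE (KM level) by 5 nM CYP2C19 in 50mM KPO4. 60 min NADPH-driven reaction at 37C after 10 min compound preincubation; data scaled to 57uM ketoconazole inhibition.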
# [16] = Confirmation and Secondary Assay for Modulators of Hemoglobin Beta Chain Splicing at IVS2 705 locus (AID 930; active = well fitted curve in the direction sought with a large enough effect; an effect the other way counts as inactive or inconclusive;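 also: HeLa cells stably expressing the EGFP-705 splicing reporter; GFP fluorescence per well restored by corrected splicing of the IVS2-705 intron in EGFP; % of control where 0% means no effect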); settings: HeLa EGFP-705 splicing reporter, GFP fluorescence, 48 h; series mostly up to 38.3 µM
# How it was run: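 Splice-correction reporter: EGFP cDNA split by beta-globin intron 2 bearing the 705 mutation, stably in HeLa. Compound incubation 2 days, 37C; fluorescent objects 5-250 µm summed per well.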
# [17] = molecular target: Cytochrome P450 3A4 (Homo sapiens) (UniProt P08684); experiment: qHTS Assay for Inhibitors and Substrates of Cytochrome P450 3A4 (AID 884; active = well fitted curve in the direction sought with a large enough effect; an effect the other way counts as inactive or inconclusive; also: % is scaled to controls: 0 for no effect and ±100 for the full control effect; nearly all actives have a fitted effect of over 50% in size); settings: recombinant CYP3A4, Luciferin-PPXE luminescence; series mostly up to 57.1 µM
# How it was run: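 20 nM human CYP3A4 with 25 uM Luciferin-PPXE (at KM) in 200 mM KPO4, preincubated 10 min with compound; NADPH regeneration started a 60 min RT reaction. Luciferin detected by luminescence, normalized to 57 uM ketoconazole as full inhibition.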
# [18] = measured here: cell count channel max response
# [19] = measured here: lipid channel max response
SMILES,Potency [1],"activity change, negative = inhibition [2]","activity change, negative = inhibition [3]","activity, negative = inhibition [4]",Potency [5],Potency [6],Potency [7],Potency [8],Potency [9],"activity change, negative = inhibition [10]","max response [10, 18]","max response [10, 19]",Potency [11],Potency [12],Potency [13],Potency [14],Potency [15],outcome [16],Potency [10],Potency [17]
COc1cccc(-c2nc(N3CCNCC3)c3ccccc3n2)c1,> 11.4 µM (inactive),21.6% (inactive),-0.232% (inactive),-3.15% (inactive),> 46 µM (inactive),> 46 µM (inactive),inactive,inactive,inactive,5.82% (inactive),-17.6%,-11.1%,inactive,,,,,,,
FC(F)(F)c1cc(CN2CC[C@@]3(CCCNC3)C2)cc(C(F)(F)F)c1,> 11.4 µM (inactive),7.88% (inactive),,4.03% (inactive),,> 46 µM (inactive),inactive,inactive,,1.16% (inactive),8.55%,10.6%,,inactive,inactive,inactive,inactive,,,
CN(C)Cc1ccccc1-c1ccc2ncnc(NC3CC3)c2c1,> 11.4 µM (inactive),24% (inactive),-9.4% (inactive),-14.6% (inactive),> 46 µM (inactive),> 46 µM (inactive),inactive,inactive,inactive,9.69% (inactive),12.6%,24.1%,inactive,,,,,inactive,,
CS(=O)(=O)N1CCC[C@@]2(CCN(C(c3ccccc3)c3ccccc3)C2)C1,> 11.4 µM (inactive),5.41% (inactive),-7.94% (inactive),1.66% (inactive),,> 46 µM (inactive),inactive,inactive,,,-26.7%,-82.6%,,25.1 µM (active),inactive,3.98 µM (active),,,7.94 µM (active),
COc1ccccc1CN1CC[C@@]2(CCCN(S(=O)(=O)c3ccccc3)C2)C1,> 11.4 µM (inactive),7.37% (inactive),,8.35% (inactive),,> 46 µM (inactive),inactive,inactive,,6.22% (inactive),0.611%,10.2%,,25.1 µM (active),inactive,,,,,
Cn1cccc1C(=O)N1CCC2(CCN(C(=O)Nc3ccccc3)CC2)CC1,> 11.4 µM (inactive),-3.67% (inactive),5.41% (inactive),-8.38% (inactive),,> 46 µM (inactive),inactive,inactive,,5.15% (inactive),0.66%,6.81%,,inactive,,,,,,inactive
N#Cc1ccc(CN2CC[C@@]3(CCCN(S(=O)(=O)c4ccccc4)C3)C2)cc1,> 11.4 µM (inactive),0.616% (inactive),,-5.91% (inactive),,> 46 µM (inactive),inactive,inactive,,-4.95% (inactive),13.6%,7.48%,,15.8 µM (active),,,,,,

# Source: PubChem BioAssay (NCATS)
